Screen size: about 5,500 compounds; about 2,000 (36%) were called active. Roughly 18% stayed inconclusive and do not appear here. No stated cut-off is given here; in the data, active means normalized growth mostly below about 0.91 (no sharp cut-off); inconclusive means no clear call, values can overlap the other calls; inactive means mostly above about 0.92. This is one part of the list.
Assay: chemical genetic growth profiling, strain panel (AID 1159580);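 further: tested at 20 µM; growth read once vehicle control cultures reached saturation at 30 °C; 1 = growth at the plate median or of vehicle wells; lower values mean less growth of the strain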
Settings: S. cerevisiae deletion strains, growth OD
[1] = locus YAL021C, strain ccr4, active compounds read low
[2] = locus YAL026C, strain drs2, active compounds read low
[3] = locus YAL030W, strain snc1, active compounds read low
[4] = locus YBL061C, strain skt5, active compounds read low
[5] = locus YBR009C, strain hhf1, active compounds read low
[6] = locus YBR023C, strain chs3, active compounds read low
[7] = locus YBR171W, strain sec66, active compounds read low
[8] = locus YBR231C, strain swc5, active compounds read low
[9] = locus YBR279W, strain paf1, active compounds read low
[10] = locus YCL011C, strain gbp2, active compounds read low
[11] = locus YCL016C, strain dcc1, active compounds read low
[12] = locus YCL069W, strain vba3, active compounds read low
[13] = locus YCR088W, strain abp1, active compounds read low
[14] = locus YDL005C, strain med2, active compounds read low
[15] = locus YDL040C, strain nat1, active compounds read low
[16] = locus YDR001C, strain nth1, active compounds read low
[17] = locus YDR069C, strain doa4, active compounds read low
[18] = locus YDR137W, strain rgp1, active compounds read low
[19] = locus YDR159W, strain sac3, active compounds read low
[20] = locus YDR297W, strain sur2, active compounds read low
[21] = locus YDR334W, strain swr1, active compounds read low
[22] = locus YDR335W, strain msn5, active compounds read low
[23] = locus YDR392W, strain spt3, active compounds read low
[24] = locus YEL003W, strain gim4, active compounds read low
[25] = locus YEL037C, strain rad23, active compounds read low
[26] = locus YEL061C, strain CIN8 (second series), active compounds read low
[27] = locus YER015W, strain faa2, active compounds read low
[28] = locus YER016W, strain bim1, active compounds read low
[29] = locus YER111C, strain swi4, active compounds read low
[30] = locus YER155C, strain BEM2 (second series), active compounds read low
[31] = locus YFR010W, strain ubp6, active compounds read low
[32] = locus YGL167C, strain pmr1, active compounds read low
[33] = locus YGL173C, strain kem1, active compounds read low
[34] = locus YGL227W, strain vid30, active compounds read low
[35] = locus YGL240W, strain doc1, active compounds read low
[36] = locus YGL253W, strain hxk2, active compounds read low
[37] = locus YHR013C, strain ard1, active compounds read low
[38] = locus YHR027C, strain rpn1, active compounds read low
[39] = locus YHR030C, strain SLT2, active compounds read low
[40] = locus YHR079C, strain IRE1, active compounds read low
[41] = locus YHR142W, strain chs7, active compounds read low
[42] = locus YJL092W, strain hpr5, active compounds read low
[43] = locus YJL095W, strain BCK1 (second series), active compounds read low
[44] = locus YJL095W, strain BCK1, active compounds read low
[45] = locus YJL115W, strain asf1, active compounds read low
[46] = locus YJL129C, strain trk1, active compounds read low
[47] = locus YJL154C, strain vps35, active compounds read low
[48] = locus YJL164C, strain tpk1, active compounds read low
[49] = locus YJL166W, strain qcr8, active compounds read low
[50] = locus YJR066W, strain TOR1, active compounds read low
[51] = locus YKL160W, strain elf1, active compounds read low
[52] = locus YKR026C, strain gcn3, active compounds read low
[53] = locus YKR091W, strain srl3, active compounds read low
[54] = locus YLL001W, strain dnm1, active compounds read low
[55] = locus YLL026W, active compounds read low
[56] = locus YLL041C, strain sdh2, active compounds read low
[57] = locus YLR027C, strain aat2, active compounds read low
[58] = locus YLR113W, strain HOG1, active compounds read low
[59] = locus YLR221C, strain rsa3, active compounds read low
[60] = locus YLR258W, strain gsy2, active compounds read low
[61] = locus YLR262C, strain YPT6 (second series), active compounds read low
[62] = locus YLR320W, strain mms22, active compounds read low
[63] = locus YLR342W, strain FKS1, active compounds read low
[64] = locus YLR357W, strain rsc2, active compounds read low
[65] = locus YLR370C, strain arc18, active compounds read low
[66] = locus YLR384C, strain iki3, active compounds read low
[67] = locus YML120C, strain ndi1, active compounds read low
[68] = locus YMR058W, strain fet3, active compounds read low
[69] = locus YMR125W, strain sto1, active compounds read low
[70] = locus YMR129W, active compounds read low
[71] = locus YMR205C, strain PFK2, active compounds read low
[72] = locus YMR231W, strain pep5, active compounds read low
[73] = locus YNL071W, strain lat1, active compounds read low
[74] = locus YNL183C, strain NPR1, active compounds read low
[75] = locus YNL209W, strain ssb2, active compounds read low
[76] = locus YNL248C, strain rpa49, active compounds read low
[77] = locus YNL322C, strain KRE1 (second series), active compounds read low
[78] = locus YNR049C, strain mso1, active compounds read low
[79] = locus YOR001W, strain rrp6, active compounds read low
[80] = locus YOR070C, strain gyp1, active compounds read low
[81] = locus YOR080W, strain dia2, active compounds read low
[82] = locus YOR083W, strain WHI5, active compounds read low
[83] = locus YOR106W, strain vam3, active compounds read low
[84] = locus YOR231W, strain MKK1, active compounds read low
[85] = locus YOR265W, strain rbl2, active compounds read low
[86] = locus YOR270C, strain vph1, active compounds read low
[87] = locus YOR290C, strain snf2, active compounds read low
[88] = locus YPL051W, strain arl3, active compounds read low
[89] = locus YPL078C, strain atp4, active compounds read low
[90] = locus YPL106C, strain sse1, active compounds read low
[91] = locus YPL240C, strain hsp82, active compounds read low
[92] = locus YPL256C, strain CLN2, active compounds read low

Measured: normalized growth

Nc1ncn[nH]1
inactive: [1] 0.986 | [2] 1.02 | [3] 1.02 | [4] 1.02 | [5] 1.04 | [6] 1.02 | [7] 1.02 | [8] 1.02 | [9] 1.02 | [10] 1.02 | [11] 1.02 | locus YCL061C, strain MRC1, active compounds read low 1.02 | [12] 1.02 | [13] 1.02 | [14] 1.02 | [15] 1.02 | [16] 1.02 | [17] 1.03 | [18] 1 | [19] 1.05 | locus YDR195W, strain ref2 1.01 | [20] 1.01 | [21] 1.02 | [22] 1.02 | [23] 0.966 | [24] 1.02 | [25] 1.02 | [26] 1.01 | [27] 1.02 | [28] 1.03 | [29] 1.02 | [30] 1.04 | [31] 1.02 | [32] 1.02 | [33] 1.02 | [34] 1.02 | [35] 1.05 | [36] 1.01 | [37] 1.01 | [38] 1.02 | [39] 0.995 | [40] 1 | [41] 0.97 | [42] 1.02 | [43] 1.02 | [44] 0.967 | [45] 1.02 | [46] 1 | [47] 1.02 | [48] 1 | [49] 1.01 | locus YJL187C, strain SWE1, active compounds read low 1.02 | [50] 0.923 | [51] 0.974 | [52] 1.01 | [53] 1.02 | [54] 1.03 | [55] 1.01 | [56] 1.02 | [57] 1.01 | [58] 0.985 | [59] 0.995 | [60] 1.03 | [61] 1 | [62] 1.03 | [63] 1.01 | [64] 1.06 | [65] 1.01 | [66] 1 | [67] 0.997 | [68] 1.02 | [69] 1.05 | [70] 1.01 | [71] 1.05 | [72] 1.02 | [73] 1.01 | [74] 0.933 | [75] 1.01 | [76] 0.985 | [77] 1 | [78] 1.02 | [79] 1 | [80] 1.03 | [81] 1.02 | [82] 0.979 | [83] 0.987 | [84] 0.988 | [85] 1.01 | [86] 1.02 | [87] 0.982 | [88] 0.988 | [89] 0.982 | [90] 1.05 | [91] 1.02 | [92] 0.96

O=C(O)[C@@H]1CCN1
inactive: locus YAL040C, strain CLN3, active compounds read low 1.01 | locus YDR363W, strain ESC2, active compounds read low 0.998 | locus YER002W, strain NOP16, active compounds read low 0.998 | locus YGR078C, strain PAC10, active compounds read low 1.01 | locus YGR229C, strain SMI1, active compounds read low 0.984 | locus YMR263W, strain SAP30, active compounds read low 0.998 | locus YMR307W, strain GAS1, active compounds read low 0.992 | locus YNL153C, strain GIM3, active compounds read low 0.996 | locus YNL175C, strain NOP13, active compounds read low 1.01 | locus YNL197C, strain WHI3, active compounds read low 1.02 | locus YNL224C, strain SQS1, active compounds read low 0.963 | locus YOR083W, strain WHI5 (second series), active compounds read low 1 | locus YPL055C, strain LGE1, active compounds read low 0.996 | locus YPL241C, strain CIN2, active compounds read low 1.01

CCOC(=O)n1ccn(C)c1=S
inactive: [1] 0.987 | [2] 0.996 | [3] 0.994 | [4] 1.01 | [5] 0.946 | [6] 1.01 | [7] 0.98 | [8] 0.984 | [9] 1 | [10] 0.997 | [11] 1.03 | [12] 0.984 | [13] 0.99 | [14] 0.99 | [15] 0.985 | [16] 0.982 | [17] 0.994 | [18] 0.96 | [19] 0.881 | locus YDR195W, strain ref2 0.976 | [20] 1 | [21] 0.961 | [22] 1.01 | [23] 0.939 | [24] 0.972 | [25] 0.974 | [26] 0.966 | [27] 0.982 | [28] 1.06 | [29] 0.994 | [30] 0.961 | [31] 0.955 | [32] 0.97 | [33] 0.975 | [34] 0.985 | [35] 0.995 | [36] 0.998 | [37] 1.02 | [38] 0.997 | [39] 1.02 | [40] 1.01 | [41] 1.01 | [42] 0.987 | [43] 0.99 | [44] 1.01 | [45] 0.963 | [46] 0.974 | [47] 0.977 | [48] 0.979 | [49] 0.986 | [50] 0.988 | [51] 1.04 | [52] 0.97 | [53] 0.99 | [54] 0.951 | [55] 0.986 | [56] 0.988 | [57] 0.999 | [58] 0.999 | [59] 0.967 | [60] 1 | [61] 0.929 | [62] 0.931 | [63] 1.01 | [64] 0.99 | [65] 0.998 | [66] 0.981 | [67] 0.974 | [68] 0.991 | [69] 0.971 | [70] 0.979 | [71] 0.983 | [72] 0.988 | [73] 0.98 | [74] 0.971 | [75] 0.985 | [76] 1.04 | [77] 1.01 | [78] 0.999 | [79] 0.949 | [80] 1.01 | [81] 0.998 | [82] 1.01 | [83] 1.02 | [84] 1.02 | [85] 0.988 | [86] 1.02 | [87] 1.05 | [88] 1.06 | [89] 1.05 | [90] 1.04 | [91] 0.994 | [92] 0.98
